In PubChem BioAssay AID1159506 (National Center for Advancing Translational Sciences (NCATS), 2015):
The full ranking holds about 59,000 sequences; the median of the read-out is about -0.00055, and the lowest 2% start at about -2. Only a selection was taken, and the lowest values are over-represented in it overall.

Assay: Identification of proteins required for the processing of the EWS-FLI1 nascent transcript;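 further: robust z of luciferase light less the median z of siRNAs with the same seed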
Details: TC32 Ewing sarcoma NR0B1-luc vs CMV-luc (EWS-FLI1 target promoter against control promoter), 48 h; screened at 20 nM (by protocol)
Method: Ewing sarcoma (ES) cells depend on the EWS-FLI1 fusion transcription factor for cell survival. Using an assay of EWS-FLI1 activity and genome-wide siRNA screening we have identified proteins required for the processing of the EWS-FLI1 nascent transcript. Parallel genome-wide siRNA-mediated RNAi screens were conducted in Ewing sarcoma TC32 cell lines expressing a luciferase (luc) reporter protein driven by either the promoter of the EWS-FLI1 target gene NR0B1 (TC32-NR0B1-luc) or the CMV promoter (TC32-CMV-luc). Luciferase activity was assessed 48 hours post siRNA-transfection.
Twenty microl of serum-free media containing Lipofectamine RNAiMax (0.05 microl) was added to wells containing siRNA (0.8 pmol). Lipid and siRNA were allowed to complex for 45 min at ambient temperature before addition of 600 cells in RPMI-1640, 20% FBS to yield final transfection mixtures containing 20 nM siRNA in RPMI-1640, 10% FBS. Luciferase expression was measured using OneGlo (Promega, Madison, WI). The genome-wide screening campaign was conducted using Ambion's human genome library version 4.1 (Ambion, Austin TX). This library targets approximately 21000 human genes, three siRNAs per gene. Each siRNA is arrayed in an individual well of a 384-well plate. Parallel transfections were conducted in TC32-NR0B1-luc and TC32-CMV-luc cell lines and luciferase expression (OneGlo, Promega) was assayed 48 h later on a PerkinElmer Envision 2104 Multilabel plate reader (PerkinElmer, Waltham, MA). Qiagen's AllStars Negative control was incorporated on all screening plates for normalization (16 wells per plate). Qiagen, Germantown, MDsiGL4 was incorporated as a positive transfection control (16 wells per plate) on all plates. […] The raw luciferase data for the NR0B1- and CMV-luc screens were normalized and z-score-MAD transformed using standard methods (Chung et al., 2008). The miRNA-like seed sequence of every siRNA was determined and the median z-score for all siRNA sequences with the same seed sequence was calculated. This z-score was subtracted from the z-score associated with each siRNA with that seed sequence to generate a seed-adjusted z-score value (Z) that was used when the results for the three siRNAs corresponding to each gene were compared (Marine et al., 2012)
UACUUGGACAAGUCCAAGA against LSM7 showed a seed-corrected z-score of 0.593. AAUCUAAUAGGAUUUGUUA against CTBP2 showed a seed-corrected z-score of -0.167. With UUUCGUAACCCUUCUGGGC against GNPTAB the seed-corrected z-score was 0.263. For UUCGGUCUGCUAAUGCUGG against CNOT2, the seed-corrected z-score was 1.7. With AGAUCUAUUACUUCCAGGG against LRRC34 the seed-corrected z-score was -3.45. For UCUGUCAUCUUUUUGGGUG against PSMD8, the seed-corrected z-score was -4.18. Work on UCCAGUACCUUUUCCUUGG against LOC199882 yielded a seed-corrected z-score of 0.35. UUCCUUAAUGGUGUAUUCG against RIN3 showed a seed-corrected z-score of 0.651. AGUGGAUACAUAGCUGUCU against ZBTB45 gave a seed-corrected z-score of -0.6. In the case of UCUCUUGCUUGGAGGAAGC against ZNF174, the seed-corrected z-score is reported as 0.443. Sequence UAGGAGAUAGCGAUGACCA against NPBWR1 has a seed-corrected z-score of 0.302. In the case of UGGUAGUACACCUUGCAGC against C1orf111, the seed-corrected z-score is reported as -2.08. Sequence UAGGAGAUAAAGAUAACUA against OR5B2 has a seed-corrected z-score of -12.5. With UAUGUGCUUACUAGGGUCA against SSR3 the seed-corrected z-score was -0.244. With UUUAUGGGCUCUUUUGACG against ENPP5 the seed-corrected z-score was -0.349. UAUCUUUAUCAAAACCUCG against EFCAB1 showed a seed-corrected z-score of -0.824. With AUUCUUACAAUCUAAAGGC against SUPT7L the seed-corrected z-score was 0.435. For UAUCUUUAAAGUGUAUCUA against FAM230B, the seed-corrected z-score was 0.596. Sequence UAGGUCAGAAGCAACCUGC against C10orf111 has a seed-corrected z-score of 2.42. In the case of UCACGAAGGAGUCUAUUCC against PRTN3, the seed-corrected z-score is reported as -3.15. AAACGUACCUUGUCAUUCC against TXK showed a seed-corrected z-score of -0.645. Work on UCUAUUACUUUCACAAUGC against KDM6A yielded a seed-corrected z-score of -0.344. In the case of UACAGUGCAGGAUCUUCUC against NBL1, the seed-corrected z-score is reported as -0.461. UAACAUCUUCGAACUGCGG against MAU2 gave a seed-corrected z-score of -1.35. Work on UCACUGUUUACUUAGCGCU against HIST1H2BJ yielded a seed-corrected z-score of 1.62. In the case of UUGGAAGUCACAGUCAUCC against CST7, the seed-corrected z-score is reported as -0.103. AUAGCUGCAGGAUCUAAGC against POLR3A showed a seed-corrected z-score of -3.95. With UAAUUGACCUGUACGCUCG against GATM the seed-corrected z-score was 0.156. UACUUGUGAUCAUCUAGAC against PSMD1 gave a seed-corrected z-score of -2.21. In the case of UCAGGUGGUAGGGAGGUUG against UBE2L6, the seed-corrected z-score is reported as -2.37. Sequence UAGGAGCAGAGGAAUCUUC against SLC35F4 has a seed-corrected z-score of 0.0717. UCCGGAAUGUCGAUGCCCU against DUX5 gave a seed-corrected z-score of -0.471. Work on AAAGAAGGAAUUGAGAUUC against RAPGEF3 yielded a seed-corrected z-score of 0.508. Sequence UAUUGACCAAGAUCACAUG against FASTKD2 has a seed-corrected z-score of 0.878. With AUCUAUCUGACCCAAAUCC against HNRNPH1 the seed-corrected z-score was -2.26. In the case of AACUCAUUCCCUUCUUUCC against ZMAT3, the seed-corrected z-score is reported as -0.582. For UUCUCGAUCAUCCUGAUCU against BGN, the seed-corrected z-score was -3. With UUCCGAGAUAUGGAGGUAC against KIAA0368 the seed-corrected z-score was 0.95. ACAGAUAUCACAGGUAACC against MCU showed a seed-corrected z-score of 0.266. With UUUCUUCCUGUGCACGUCA against OXCT2 the seed-corrected z-score was -0.277. Work on UUCCUUACCAUCAGGCAAG against DAP3 yielded a seed-corrected z-score of 0.589. For UGCUUUUGGAGUGCUAUGG against ANKLE1, the seed-corrected z-score was -2.74. Sequence UCGGUUGCGAAUCAGAAUC against NOTCH2 has a seed-corrected z-score of -2.01. UAGGUGAACAUCAUGACGC against ITGB5 showed a seed-corrected z-score of -0.131. With AAUUUGUUCACGUAAACUU against POU3F2 the seed-corrected z-score was 0.623. For AUAGUCAGCUGUGCUCUGC against FLJ16423, the seed-corrected z-score was -0.343. UUGGAACAUAUUGGGAUCG against DDN gave a seed-corrected z-score of -0.0544. Sequence AACUCUUCUAUGUCGAAUG against ZNF551 has a seed-corrected z-score of -0.267. UGCGGAUCAAGUCUGAGAC against MSH5 showed a seed-corrected z-score of -0.442. Sequence ACACUGUAAAGCUCGGUGC against LARP1 has a seed-corrected z-score of 0.106. Work on AGAGUUUCUGGUAUAGACC against TAS2R38 yielded a seed-corrected z-score of -2.98. UUCUCGAUCAAGAGCAUCC against SPEF2 showed a seed-corrected z-score of -12.2. For GUUGGUAACAGGGUCAUUU against RXRG, the seed-corrected z-score was -0.41. With UAUCGAAGAUAAAUCAGCC against SLC7A11 the seed-corrected z-score was 0.269. Sequence UUAAAUUCUUGGAAGUAGA against SCNN1B has a seed-corrected z-score of 0.779. Work on AUAGUUACAGAGGCAAGAG against MESTP3 yielded a seed-corrected z-score of 1.98. Work on UUCAUUUAAAUUCUAACAC against SYNC yielded a seed-corrected z-score of 0.372. UAAAGUACAGCUCGGUUUG against OOSP2 gave a seed-corrected z-score of 0.436. UGUCUUCGAUGUUUCAUCG against DOK6 showed a seed-corrected z-score of -2.6. In the case of AAUGUGCUUAGCGCAGGUG against LINC01530, the seed-corrected z-score is reported as 0.0903. For UUAACUGCUAGUGUAUUGG against TCP1, the seed-corrected z-score was -1.18. AAUGGACCUAGAUUUCAGG against C16orf59 gave a seed-corrected z-score of 1.27. With UUAGGCUUAUUUCCCGCUC against BTN3A2 the seed-corrected z-score was -0.656. With UUAUUAGAGAGAAAAGCAC against PRAC1 the seed-corrected z-score was 0.7. In the case of UAGCGGGUCUCAUCAAAGC against HGFAC, the seed-corrected z-score is reported as 1.53. In the case of AUGCGAACCUCAUAGGUGG against SNX12, the seed-corrected z-score is reported as -0.364. Work on AGUACUACAAACCAAAUCC against FAM35A yielded a seed-corrected z-score of -0.242.
